Source: PubChem BioAssay
Inconclusive results are not listed. The source made the active and inactive calls.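 The calls were made as follows, unless noted: active = normalized viability below 100% at a tested concentration; inactive = the rest.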

Assays:
[1] = growth inhibition of DIPG glioma cells, dose response, cell-based, SU-DIPG-XVII, MIPE5.0, CellTiter-Glo, qHTS (AID 1347060; cut-off not given, nearly all actives have AC50 up to about 26 µM;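 as to AC50: cells exposed to compound for 48 hours before viability readout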); settings: SU-DIPG-XVII viability, CellTiter-Glo ATP luminescence
[2] = growth inhibition of DIPG glioma cells, dose response, cell-based, JHH-DIPG-1, MIPE4.0, CellTiter-Glo, qHTS (AID 1347062; cut-off not given, nearly all actives have AC50 up to about 27 µM;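 as to AC50: cells exposed to compound for two days before readout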); settings: JHH-DIPG-1 viability, CellTiter-Glo ATP luminescence
[3] = growth inhibition of DIPG glioma cells, dose response, cell-based, SU-DIPG-IV, MIPE4.0, CellTiter-Glo, qHTS (AID 1347063; cut-off not given, nearly all actives have AC50 up to about 30 µM;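 also: compound exposure lasted 48 hours before the viability readout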); settings: SU-DIPG-IV viability, CellTiter-Glo ATP luminescence
[4] = growth inhibition of DIPG glioma cells, dose response, cell-based, SU-DIPG-XIII, MIPE5.0, CellTiter-Glo, qHTS (AID 1347064; cut-off not given, nearly all actives have AC50 up to about 23 µM;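 as to AC50: cells exposed to compound for 48 hours before the viability read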); settings: SU-DIPG-XIII viability, CellTiter-Glo ATP luminescence
[5] = viability loss in pontine glioma line – cell-based, SU-DIPG-XXV, MIPE5.0, CellTiter-Glo, qHTS, dose response (AID 1347065; cut-off not given, nearly all actives have AC50 up to about 26 µM;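 also: cells exposed to compound for 48 hours before ATP readout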); settings: CellTiter-Glo ATP luminescence
[6] = JHH-DIPG-1 glioma cell viability, MIPE5.0 library, CellTiter-Glo luminescence, qHTS (AID 1347067; cut-off not given, nearly all actives have AC50 up to about 26 µM;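 also: cells exposed to compound for 48 hours before readout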); settings: JHH-DIPG-1 glioma viability, CellTiter-Glo ATP luminescence
[7] = SU-DIPG-XXV glioma cell viability, MIPE5.0 library, qHTS (AID 1347068; cut-off not given, nearly all actives have IC50 up to about 30 µM;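 as to IC50: cells exposed to compound for 48 hours before viability readout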)
[8] = sensitizers of A549 cells to miR-34 induction, primary screen, imaging, A549 dox-inducible miR-34, nuclei and caspase counts (AID 1347080;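 active = compounds whose cell count with miR-34 switched on is under 0.7 times the count with it off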); settings: A549 miR-34 inducible, Hoechst nuclei count, 48 h
[9] = modifiers of HSF1 nuclear foci, imaging, Selleck Cancer Library (AID 1347162; in the data active = plate-normalised HSF1 focus index below about 0.46); settings: human cells, at 10 µM; SSMD: measured here: HSF1 foci SSMD mean; cell count: measured here: cell number; plate-normalised HSF1 focus index: stronger effect = lower value
[10] = survival rescue of mitochondrial mutant cells in low glucose, primary screen, MELAS cybrids, Rieske KO mouse fibroblasts, CellTiter-Glo (AID 1508586;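 active = mean z-score across replicates of 1.96 or higher in either the MELAS or the Rieske mutant cell line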;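 also: z relative to plate mean and SD of compound and empty wells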)
[11] = ovarian cancer cell viability with rucaparib, profiling panel, oncology-focused library, rucaparib conditional (AID 1508598); settings: patient-derived ovarian cancer cells, CellTiter-Glo viability, 144 h, stronger effect = lower value
[12] = stronger effect = lower value, cell number ratio, induced over uninduced
[13] = measured here: relative caspase fold change +Dox/-Dox
[14] = measured here: total cells with miR-34 induction, stronger effect = lower value
[15] = measured here: total cells without miR-34 induction
[16] = MELAS cybrid survival, CellTiter-Glo 48 h, stronger effect = higher value
[17] = Rieske KO mouse fibroblast survival, CellTiter-Glo 72 h
[18] = at 0.000305 µM, OCI-C5x cells, with rucaparib 10 µM, 100% = cells with rucaparib alone
[19] = at 0.000305 µM, OCI-C5x cells, without rucaparib
[20] = at 0.000305 µM, OCI-P5x cells, with rucaparib 20 µM, 100% = cells with rucaparib alone
[21] = at 0.000305 µM, OCI-P5x cells, without rucaparib
[22] = at 0.00122 µM, OCI-C5x cells, with rucaparib 10 µM, 100% = cells with rucaparib alone
[23] = at 0.00122 µM, OCI-C5x cells, without rucaparib
[24] = at 0.00122 µM, OCI-P5x cells, with rucaparib 20 µM, 100% = cells with rucaparib alone
[25] = at 0.00122 µM, OCI-P5x cells, without rucaparib
[26] = at 0.00488 µM, OCI-C5x cells, with rucaparib 10 µM, 100% = cells with rucaparib alone
[27] = at 0.00488 µM, OCI-C5x cells, without rucaparib
[28] = at 0.00488 µM, OCI-P5x cells, with rucaparib 20 µM, 100% = cells with rucaparib alone
[29] = at 0.00488 µM, OCI-P5x cells, without rucaparib
[30] = at 0.0195 µM, OCI-C5x cells, with rucaparib 10 µM, 100% = cells with rucaparib alone
[31] = at 0.0195 µM, OCI-C5x cells, without rucaparib
[32] = at 0.0195 µM, OCI-P5x cells, with rucaparib 20 µM, 100% = cells with rucaparib alone
[33] = at 0.0195 µM, OCI-P5x cells, without rucaparib
[34] = at 0.0781 µM, OCI-C5x cells, with rucaparib 10 µM, 100% = cells with rucaparib alone
[35] = at 0.0781 µM, OCI-C5x cells, without rucaparib
[36] = at 0.0781 µM, OCI-P5x cells, with rucaparib 20 µM, 100% = cells with rucaparib alone
[37] = at 0.0781 µM, OCI-P5x cells, without rucaparib
[38] = at 0.313 µM, OCI-C5x cells, with rucaparib 10 µM, 100% = cells with rucaparib alone
[39] = at 0.313 µM, OCI-C5x cells, without rucaparib
[40] = at 0.313 µM, OCI-P5x cells, with rucaparib 20 µM, 100% = cells with rucaparib alone
[41] = at 0.313 µM, OCI-P5x cells, without rucaparib
[42] = at 1.25 µM, OCI-C5x cells, with rucaparib 10 µM, 100% = cells with rucaparib alone
[43] = at 1.25 µM, OCI-C5x cells, without rucaparib
[44] = at 1.25 µM, OCI-P5x cells, with rucaparib 20 µM, 100% = cells with rucaparib alone
[45] = at 1.25 µM, OCI-P5x cells, without rucaparib
[46] = at 5 µM, OCI-C5x cells, with rucaparib 10 µM, 100% = cells with rucaparib alone
[47] = at 5 µM, OCI-C5x cells, without rucaparib
[48] = at 5 µM, OCI-P5x cells, with rucaparib 20 µM, 100% = cells with rucaparib alone
[49] = at 5 µM, OCI-P5x cells, without rucaparib

Cc1cc(OCCCS(C)(=O)=O)cc(C)c1-c1cccc(COc2ccc3c(c2)OC[C@H]3CC(=O)O)c1
inactive: outcome [1] | outcome [2] | outcome [3] | outcome [4] | outcome [5] | outcome [6] | outcome [7]

c1ccc2c(CCNc3ccc(Nc4ccncc4)cc3)c[nH]c2c1
-0.307: z-score [10, 17]
2540: cell count [8, 14]
2490: cell count [8, 15]
-0.197: SSMD [9]
1.37: fold change [8, 13]
inactive: fold change [8, 12] 1.02 | plate-normalised HSF1 focus index [9] 0.99 | z-score [10, 16] -0.455 | viability [11, 18] 116% | viability [11, 19] 111% | viability [11, 20] 114% | viability [11, 21] 116% | viability [11, 22] 116% | viability [11, 23] 111% | viability [11, 24] 117% | viability [11, 25] 121% | viability [11, 26] 116% | viability [11, 28] 112% | viability [11, 29] 119% | viability [11, 30] 111% | viability [11, 31] 105% | viability [11, 32] 111% | viability [11, 33] 122% | viability [11, 34] 104% | viability [11, 35] 111% | viability [11, 36] 112% | viability [11, 37] 122% | viability [11, 38] 110% | viability [11, 39] 101% | viability [11, 41] 110% | viability [11, 42] 107% | viability [11, 43] 107% | viability [11, 45] 104% | viability [11, 47] 106%
active: AC50 [1] 18.6 µM | AC50 [2] 18.7 µM | AC50 [3] 18.7 µM | AC50 [4] 20.9 µM | AC50 [5] 26.3 µM | AC50 [6] 23.5 µM | IC50 [7] 5.9 µM | viability [11, 27] 99.7% | viability [11, 40] 99.7% | viability [11, 44] 94.3% | viability [11, 46] 25.5% | viability [11, 48] 78.5% | viability [11, 49] 99%
6510: cell count [9]

CN(C)CCCN=c1c2ccccc2n(C)c2[nH]c(=O)n(C)c(=O)c12
inactive: plate-normalised HSF1 focus index [9] 0.997
-0.045: SSMD [9]
active: AC50 [1] 29.5 µM | AC50 [2] 8.33 µM | AC50 [3] 14.8 µM | AC50 [4] 26.3 µM
6580: cell count [9]

O=C(O)c1ccc2c(c1)nc(Nc1cccc(Cl)c1)c1ccncc12
0.462: SSMD [9]
6500: cell count [8, 15]
7390: cell count [9]
inactive: fold change [8, 12] 0.797 | plate-normalised HSF1 focus index [9] 1.02 | z-score [10, 16] -0.486 | viability [11, 18] 103% | viability [11, 19] 125% | viability [11, 20] 103% | viability [11, 21] 105% | viability [11, 22] 119% | viability [11, 23] 130% | viability [11, 25] 111% | viability [11, 26] 106% | viability [11, 27] 118% | viability [11, 29] 104% | viability [11, 31] 126% | viability [11, 33] 115% | viability [11, 35] 116% | viability [11, 37] 110% | viability [11, 39] 115% | viability [11, 41] 107%
-0.116: z-score [10, 17]
0.974: fold change [8, 13]
active: AC50 [1] 8.33 µM | AC50 [2] 16.6 µM | AC50 [3] 7.43 µM | AC50 [5] 4.68 µM | AC50 [6] 2.95 µM | IC50 [7] 7.42 µM | viability [11, 24] 98.4% | viability [11, 28] 94% | viability [11, 30] 98% | viability [11, 32] 96% | viability [11, 34] 99.7% | viability [11, 36] 98.9% | viability [11, 38] 96.1% | viability [11, 40] 94.3% | viability [11, 42] 68.3% | viability [11, 43] 91.5% | viability [11, 44] 74.7% | viability [11, 45] 89.4% | viability [11, 46] 43.6% | viability [11, 47] 88.1% | viability [11, 48] 33.3% | viability [11, 49] 35.6%
5180: cell count [8, 14]
